Calls of active or inactive are those of the source. The calls were made as follows: active = hit-call score of the fitted dose curve at least 0.9, where 1 is the maximum; inactive = score below 0.9.
Columns and labels:
[1] = read-out: Macrophage colony-stimulating factor (MCSF), CSF1 (gene 1435); assay: BSK_hDFCGF_MCSF: BioMAP Diversity Plus: hDFCGF Assay for Macrophage colony-stimulating factor (MCSF) Biomarker Activity (AID 2283060); settings: primary human foreskin fibroblasts; actives raise or lower the signal
Outline: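 M-CSF levels read by ELISA at 24 h post-dosing in human skin fibroblasts. Parallel cultures stained with SRB assessed cytotoxicity at the same time point; response fitted in both directions against the DMSO baseline.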

[2] = BSK_hDFCGF_SRB: Viability Assessment in the BioMAP Diversity Plus: hDFCGF Assay (AID 2283061); settings: primary human foreskin fibroblasts;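 also: cells exposed to compound for 24 h before the read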
Outline: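 Viability was read as total protein: after 10% TCA fixation, wells were stained with 0.1% sulforhodamine B and read at 560 nm. Primary human foreskin fibroblasts were dosed for 24 h, with bidirectional fitting versus DMSO.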

[3] = read-out: TIMP metallopeptidase inhibitor 1 (TIMP1), TIMP1 (gene 7076); assay: BSK_hDFCGF_TIMP1: BioMAP Diversity Plus: hDFCGF Assay for TIMP metallopeptidase inhibitor 1 (TIMP1) Biomarker Activity (AID 2283062); settings: primary human foreskin fibroblasts; actives raise or lower the signal
Outline: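 TIMP-1 measured by ELISA 24 h after chemical dosing of primary human skin fibroblasts, with gain or loss fitted relative to DMSO. Parallel SRB staining (560 nm) monitored overt cytotoxicity.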

[4] = read-out: Monokine induced gamma interferon (MIG), CXCL9 (gene 4283); assay: BSK_hDFCGF_MIG: BioMAP Diversity Plus: hDFCGF Assay for Monokine induced gamma interferon (MIG) Biomarker Activity (AID 2283063); settings: primary human foreskin fibroblasts; actives raise or lower the signal
Outline: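 Human primary foreskin fibroblasts in the hDFCGF system, exposed to test chemical for 24 h; MIG measured by ELISA. Bidirectional curve fitting against DMSO negative control as activity baseline.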

[5] = read-out: Matrix Metallopeptidase 1 (MMP1), MMP1 (gene 4312); assay: BSK_hDFCGF_MMP1: BioMAP Diversity Plus: hDFCGF Assay for Matrix Metallopeptidase 1 (MMP1) Biomarker Activity (AID 2283064); settings: primary human foreskin fibroblasts; actives raise or lower the signal
Outline: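 ELISA read-out of MMP1 from human foreskin fibroblasts (primary skin cells), 24 h post-dose. Gain or loss of signal was fitted bidirectionally versus DMSO negative control; cytotoxicity was checked by SRB in parallel cultures.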

[6] = read-out: Vascular cell adhesion molecule 1 (VCAM1), VCAM1 (gene 7412); assay: BSK_hDFCGF_VCAM1: BioMAP Diversity Plus: hDFCGF Assay for Vascular cell adhesion molecule 1 (VCAM1) Biomarker Activity (AID 2283065); settings: primary human foreskin fibroblasts; actives raise or lower the signal;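 as to AC50: VCAM-1 protein level quantified by ELISA after 24 h chemical exposure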
Outline: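 ELISA readout of VCAM-1 on human dermal fibroblast primary cultures, 24 h after chemical exposure. Gain or loss of signal fitted in both directions against DMSO baseline.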

[7] = read-out: Plasminogen activator inhibitor-1 (PAI1), SERPINE1 (gene 5054); assay: BSK_hDFCGF_PAI1: BioMAP Diversity Plus: hDFCGF Assay for Plasminogen activator inhibitor-1 (PAI1) Biomarker Activity (AID 2283066); settings: primary human foreskin fibroblasts; actives raise or lower the signal
Outline: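 ELISA readout of PAI-1 from primary human skin fibroblast cultures, 24 h after compound addition. Gain or loss of signal was fitted bidirectionally against DMSO baseline.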

[8] = read-out: Intercellular Adhesion Molecule 1 (ICAM1), ICAM1 (gene 3383); assay: BSK_KF3CT_ICAM1: BioMAP Diversity Plus: KF3CT Assay for Intercellular Adhesion Molecule 1 (ICAM1) Biomarker Activity (AID 2283067); settings: primary human keratinocytes with fibroblasts; actives raise or lower the signal
Outline: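 Cell-surface ICAM-1 was measured by ELISA 24 h after dosing primary human skin keratinocytes co-cultured with fibroblasts. Parallel SRB staining tracked overt cytotoxicity. Gain or loss of signal was fitted relative to DMSO.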

[9] = read-out: Interferon-gamma inducible Protein 10 (IP10), CXCL10 (gene 3627); assay: BSK_KF3CT_IP10: BioMAP Diversity Plus: KF3CT Assay for Interferon-gamma inducible Protein 10 (IP10) Biomarker Activity (AID 2283068); settings: primary human keratinocytes with fibroblasts; actives raise or lower the signal
Outline: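 In a primary skin co-culture of keratinocytes and fibroblasts, IP-10 is quantified by ELISA at 24 h after dosing. SRB staining of parallel wells monitors overt toxicity. Curves are fitted both directions against DMSO.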

[10] = BSK_KF3CT_SRB: Viability Assessment in the BioMAP Diversity Plus: KF3CT Assay (AID 2283069); settings: primary human keratinocytes with fibroblasts;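 also: total protein by sulforhodamine B staining as a cytotoxicity measure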
Outline: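 SRB read-out at 560 nm (0.1% stain, TCA-fixed cells) gauges overt cytotoxicity in a human skin keratinocyte–fibroblast co-culture 24 h post-dosing. Signal change was fitted bidirectionally relative to DMSO control.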

[11] = read-out: Interleukin-1 alpha (IL1a), IL1A (gene 3552); assay: BSK_KF3CT_IL1a: BioMAP Diversity Plus: KF3CT Assay for Interleukin-1 alpha (IL1a) Biomarker Activity (AID 2283070); settings: primary human keratinocytes with fibroblasts; actives raise or lower the signal
Outline: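 Primary skin co-culture (keratinocytes, foreskin fibroblasts), 24 h exposure; ELISA for IL-1a; bidirectional curve fit vs DMSO.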

[12] = read-out: TIMP metallopeptidase inhibitor 2 (TIMP2), TIMP2 (gene 7077); assay: BSK_KF3CT_TIMP2: BioMAP Diversity Plus: KF3CT Assay for TIMP metallopeptidase inhibitor 2 (TIMP2) Biomarker Activity (AID 2283071); settings: primary human keratinocytes with fibroblasts; actives raise or lower the signal
Outline: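 ELISA readout of TIMP-2 in keratinocyte plus foreskin fibroblast co-cultures (human skin primary cells), 24 h post-dose. Gain or loss of signal fitted relative to DMSO.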

[13] = read-out: Transforming growth factor beta 1 (TGFb1), TGFB1 (gene 7040); assay: BSK_KF3CT_TGFb1: BioMAP Diversity Plus: KF3CT Assay for Transforming growth factor beta 1 (TGFb1) Biomarker Activity (AID 2283072); settings: primary human keratinocytes with fibroblasts; actives raise or lower the signal
Outline: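 Read-out: ELISA for TGF-b1 in keratinocyte/foreskin fibroblast human skin co-culture, 24 h after dosing; bidirectional curve fit vs DMSO baseline; gain or loss of signal scored.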

[14] = read-out: C-C motif chemokine 2 (Homo sapiens) (UniProt P13500); assay: BSK_KF3CT_MCP1: BioMAP Diversity Plus: KF3CT Assay for Monocyte Chemoattractant Protein 1 (MCP1/CCL2) Biomarker Activity (AID 2283073); settings: primary human keratinocytes with fibroblasts; actives raise or lower the signal
Outline: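 ELISA read-out of MCP-1, 24 h post-dose, in primary human skin keratinocytes co-cultured with fibroblasts. Parallel SRB staining monitors cytotoxicity; changes fitted both directions relative to DMSO.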

[15] = read-out: Matrix Metallopeptidase 9 (MMP9), MMP9 (gene 4318); assay: BSK_KF3CT_MMP9: BioMAP Diversity Plus: KF3CT Assay for Matrix Metallopeptidase 9 (MMP9) Biomarker Activity (AID 2283074); settings: primary human keratinocytes with fibroblasts; actives raise or lower the signal;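 as to AC50: MMP9 protein level quantified by ELISA in the co-culture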
Outline: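 ELISA read-out of MMP-9 at 24 h post-dosing in a co-culture of human skin keratinocytes and foreskin fibroblasts. Gain or loss of signal was fitted in both directions against DMSO.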

[16] = read-out: urokinase plasminogen activator (uPA), PLAU (gene 5328); assay: BSK_KF3CT_uPA: BioMAP Diversity Plus: KF3CT Assay for urokinase plasminogen activator (uPA) Biomarker Activity (AID 2283075); settings: primary human keratinocytes with fibroblasts; actives raise or lower the signal
Outline: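 Skin co-culture (keratinocytes + foreskin fibroblasts), human primary; 24 h post-dose; uPA by ELISA; gain/loss fit vs DMSO baseline.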

CD40, CD40 (gene 958) = assay: BSK_LPS_CD40: BioMAP Diversity Plus: LPS Assay for CD40 Biomarker Activity (AID 2283076); settings: primary human HUVEC with PBMC; actives raise or lower the signal
Outline: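 In the LPS system of human endothelial cells with peripheral blood mononuclear cells, CD40 levels were read by ELISA 24 h post-treatment. Signal changes in either direction were fitted against the DMSO baseline, with parallel SRB protein staining.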

[17] = read-out: E-selectin (Homo sapiens) (UniProt P16581); assay: BSK_LPS_Eselectin: BioMAP Diversity Plus: LPS Assay for Eselectin Biomarker Activity (AID 2283077); settings: primary human HUVEC with PBMC; actives raise or lower the signal
Outline: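 E-selectin ELISA on LPS-stimulated endothelial cell/PBMC co-cultures, read 24 h post-treatment; gains and losses fitted against DMSO. Parallel SRB staining (0.1% SRB after 10% TCA fixation, 560 nm) flags overt cytotoxicity.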

[18] = BSK_LPS_SRB: Viability Assessment in the BioMAP Diversity Plus: LPS Assay (AID 2283079); settings: primary human HUVEC with PBMC;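 also: total protein by sulforhodamine B absorbance as a cytotoxicity measure; measured one day after compound addition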
Outline: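 SRB viability endpoint: cells fixed with 10% TCA, stained with 0.1% SRB, read at 560 nm, 24 h post-dose. HUVEC/PBMC co-culture; signal change in either direction scored relative to DMSO.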

[19] = read-out: Interleukin-8 (IL8), CXCL8 (gene 3576); assay: BSK_LPS_IL8: BioMAP Diversity Plus: LPS Assay for Interleukin-8 (IL8) Biomarker Activity (AID 2283078); settings: primary human HUVEC with PBMC; actives raise or lower the signal
Outline: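 ELISA read-out of IL-8 after 24 h chemical treatment of LPS-activated endothelial/PBMC human primary co-cultures. Changes either up or down relative to DMSO; overt cytotoxicity checked by sulforhodamine B staining in parallel wells.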

Measured: AC50

Sequence of E-selectin (Homo sapiens) (P16581 whole entry, looked up): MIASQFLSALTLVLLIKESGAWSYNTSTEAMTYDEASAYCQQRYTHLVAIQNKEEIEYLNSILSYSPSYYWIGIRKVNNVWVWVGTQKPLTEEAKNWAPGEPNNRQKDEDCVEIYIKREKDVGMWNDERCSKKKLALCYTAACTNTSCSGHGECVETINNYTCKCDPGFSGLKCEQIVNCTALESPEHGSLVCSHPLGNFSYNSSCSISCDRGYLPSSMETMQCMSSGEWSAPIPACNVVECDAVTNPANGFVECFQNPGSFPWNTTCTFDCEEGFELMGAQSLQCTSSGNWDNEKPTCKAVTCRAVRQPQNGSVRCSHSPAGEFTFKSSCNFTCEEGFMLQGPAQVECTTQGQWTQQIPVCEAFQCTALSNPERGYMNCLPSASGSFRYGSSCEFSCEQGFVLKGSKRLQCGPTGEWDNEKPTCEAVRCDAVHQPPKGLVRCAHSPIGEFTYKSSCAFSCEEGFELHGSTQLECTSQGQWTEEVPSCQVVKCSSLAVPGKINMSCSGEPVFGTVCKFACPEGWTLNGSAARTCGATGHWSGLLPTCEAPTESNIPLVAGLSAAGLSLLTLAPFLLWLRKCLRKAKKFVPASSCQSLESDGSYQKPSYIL

COP(=O)(OC)O/C(C)=C/C(=O)N(C)C
not listed: [19]
inactive: all other assays above

O=C1C2CC=CCC2C(=O)N1SC(Cl)(Cl)Cl (configuration not stated)
active: [1] 6.29 µM | [2] 6.26 µM | [4] 7.37 µM | [5] 10.7 µM | [6] 5.37 µM | [7] 7.58 µM | [8] 9.86 µM | [9] 10.3 µM | [10] 5.79 µM | [12] 11.2 µM | [14] 11.8 µM | [15] 8.54 µM | CD40, CD40 (gene 958) 22.3 µM | [17] 29.5 µM | [19] 25.2 µM
inactive: [3] | [18]

CCN(CC)C(=O)C(C)Oc1cccc2ccccc12 (configuration not stated)
not listed: [6]
inactive: all other assays above

Nc1cnn(-c2ccccc2)c(=O)c1Cl
not listed: [19]
inactive: all other assays above

CC1(C)C(C=C(Cl)Cl)C1C(=O)OC(C#N)c1cccc(Oc2ccccc2)c1 (configuration not stated)
active: [18] 3.97 µM
not listed: [19]
inactive: all other assays above

CS(=O)(=O)c1ccc(C(=O)C2C(=O)CCCC2=O)c([N+](=O)[O-])c1
not listed: [19]
inactive: all other assays above

CN=C=S
not listed: [19]
inactive: all other assays above

Clc1cccc(C(Cl)(Cl)Cl)n1
not listed: [19]
inactive: all other assays above

Clc1nc(Cl)nc(Nc2ccccc2Cl)n1
active: [2] 31.7 µM | [4] 29.1 µM | [6] 36.1 µM | [7] 27.2 µM
not listed: [1]
inactive: all other assays above

C=CCOC(=O)C(C)(C)OC(=O)c1cc(-n2c(=O)cc(C(F)(F)F)n(C)c2=O)ccc1Cl
active: [1] 1.88 µM | [3] 30.3 µM | [5] 3.97 µM | [7] 3.51 µM | [9] 6.34 µM | [12] 27.9 µM | [14] 1.89 µM | CD40, CD40 (gene 958) 6.73 µM
not listed: [19]
inactive: all other assays above

CCCC(=NOCC)C1=C(O)CC(CC(C)SCC)CC1=O (configuration not stated)
not listed: [19]
inactive: all other assays above

— PubChem BioAssay (EPA / NIEHS)
